Results from PubChem BioAssay (NCATS).
Inconclusive results are not listed. A call without a number means that no potency is given here. Activity calls are given as the source filed them. Calls follow the shape of the dose curve; as a rule, active = well fitted curve in the direction sought with a large enough effect; inconclusive = small, poorly fitted or top-dose-only effect, or another doubt; inactive = no such curve, though single readings can be large or run the other way.

What follows are molecules tested against Metallo-beta-lactamase type 2 (Klebsiella pneumoniae) (UniProt C7C422) (assay: qHTS to identify inhibitors of the New Delhi Metallo-beta-lactamase (NDM): assay validation screen against the NCATS LOPAC Collection (AID 1794843;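 also: nitrocefin turnover by NDM-1 measured as 485 nm absorbance at plateau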)). Conditions: NDM-1 enzyme, nitrocefin hydrolysis, absorbance 485 nm; series mostly up to 38.4 µM.
Chain of Metallo-beta-lactamase type 2 (Klebsiella pneumoniae) (C7C422 whole entry, looked up): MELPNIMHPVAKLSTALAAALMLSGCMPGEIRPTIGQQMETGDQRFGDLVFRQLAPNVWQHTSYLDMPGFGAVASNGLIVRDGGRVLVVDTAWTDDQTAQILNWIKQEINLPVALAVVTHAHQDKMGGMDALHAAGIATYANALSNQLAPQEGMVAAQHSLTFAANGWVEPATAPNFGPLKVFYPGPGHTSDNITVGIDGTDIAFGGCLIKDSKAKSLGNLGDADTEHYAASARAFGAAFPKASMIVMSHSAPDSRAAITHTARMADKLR
Excerpt: Assay Submitter (PI): James Inglese Ph.D., Patricia Dranchak Ph.D., Mahesh Aitha Ph.D.
Assay Development and Screening Technology Laboratory (ADST)
National Center for Advancing Translational Sciences (NCATS), Rockville, MD
National Institute of Health (NIH), Bethesda, Maryland
The metallo-beta-lactamases (MBL) are a main antibiotic resistance mechanism evolved by bacteria. There is an urgent clinical need for MBL inhibitors to mitigate this growing threat. To support a machine-based learning study, qHTS has been used to experimentally test inhibitors identified by prediction tools.
PROTOCOL TABLE (as described by Inglese et al., 2007)
SEQUENCE No. (e.g., 1, 2, 3, etc.); […] (e.g., enzyme, Incubation, Reagent, etc.); VALUE; DESCRIPTION
1; NDM-1; 4 uL of 3 nM enzyme in 50 mM HEPES (pH 7.0), 1 uM Zn2SO4, 0.01% Tween20; Use BioRaptr to dispense into Aurora black, clear bottom low base 1536-well plates
2; Compounds; 23 nL; Use Pin Tool (Wako) to transfer DMSO control and library compounds in DMSO
4; Reagent; 2 uL of 50 uM nitrocefin
6; Detector; Absorbance at 485 nm (bandwidth = 5 nm, 25 flashes/well) on Tecan Infinity
NOTES (numbers refer to sequence above)
1; Column 1 of each plate received assay buffer without enzyme and columns 2-48 received enzyme for a final assay concentration of 2 nM.
2; Control plate contained DMSO in columns 1, 2, 3, and 4.
3; Compound interaction with enzyme.
5; Substrate interaction with enzyme, plateau phase of kinetics.
6; Default reader settings were applied for absorbance read at 485 nm, bandwidth = 5 nm, 25 flashes/well.
Inglese J, Shamu CE, Guy RK. 2007. Reporting data from high-throughput screening of small-molecule libraries. Nat Chem Biol. doi:10.1038/nchembio0807-438
Yasgar A, Shinn P, Jadhav A, Auld D, Michael S, Zheng W, Austin CP, Inglese J, Simeonov A. 2008. Compound Management for Quantitative High-Throughput Screening. J Lab Autom 13:79 - 89. doi:10.1016/j.jala.2007.12.004
In the case of `O=C(O)/C(=C/c1c(C(=O)O)[nH]c2cc(Cl)cc(Cl)c12)c1ccccc1`, the Potency is reported as “inactive”. `CCCCC[C@H](CC(=O)NO)C(=O)N[C@H](C(=O)N1CCC[C@H]1CO)C(C)C` was tested, and the Potency was “inactive”. With `CC(C)[C@@H]1CC[C@@H](C)C[C@@H]1P(=O)(c1ccccc1)c1ccccc1` the Potency was “inactive”. For `CC(N)(C(=O)O)c1ccc(C(=O)O)cc1` (stereo not given), the Potency was “inactive”. For `NCCCCN=C(N)N`, the Potency was “inactive”. For `CCCn1c(=O)c(C)cn2nc(N)nc12`, the Potency was “inactive”. With `CCCCCCCCCCC(C)(C)C(=O)Nc1c(OC)cc(OC)cc1OC` the Potency was “inactive”. In the case of `N[C@H](C(=O)O)[C@H](O)C(=O)O`, the Potency is reported as “inactive”. In the case of `CC(=O)[C@H]1CCC2C3CC=C4C[C@@H](OS(=O)(=O)O)CC[C@]4(C)C3CC[C@@]21C` (stereo not given in full), the Potency is reported as “inactive”. In the case of `CNc1ncnc2c1ncn2[C@H]1C[C@H](OP(=O)(O)O)[C@@H](COP(=O)(O)O)O1`, the Potency is reported as “inactive”. For `O=C1C2C=CC=CC2=NC(=S)N1CCN1CCC(=C(c2ccc(F)cc2)c2ccc(F)cc2)CC1` (stereo not given), the Potency was “inactive”. In the case of `CC(N)=NCCCC[C@@H](N)C(=O)O`, the Potency is reported as “inactive”. With `c1ccc2nc(C3=NCCN3)ccc2c1` the Potency was “inactive”. In the case of `O=c1[nH]c2cc(Cl)ccc2c(O)c1-c1ccc(Oc2ccccc2)cc1`, the Potency is reported as “inactive”. In the case of `C[C@]12C=CC(=O)C=C1CC[C@@H]1C2=CC[C@]2(C)[C@@H](C(=O)CN3CCN(c4cc(N5CCCC5)nc(N5CCCC5)n4)CC3)CC[C@@H]12`, the Potency is reported as “inactive”. With `N#Cc1cc([N+](=O)[O-])c2sc(C(N)=O)[n+]([O-])c2c1` the Potency was “inactive”. `CC(C)NCC(O)COc1ccc(CC(N)=O)cc1` (stereo not given) was tested, and the Potency was “inactive”. `C[C@@H](NCCc1ccc(O)cc1)[C@@H](O)c1ccc(O)cc1` was tested, and the Potency was “inactive”. In the case of `OC[C@H]1O[C@H](n2cnc3c(N[C@H]4CCC[C@@H]4O)ncnc32)[C@H](O)[C@@H]1O`, the Potency is reported as “inactive”. `CCCCOC(=O)NS(=O)(=O)c1sc(CC(C)C)cc1-c1ccc(Cn2c(CC)nc3c(C)cc(C)nc32)cc1` was tested, and the Potency was “inactive”. With `CCCCCCCCCCCCCCCCCCOC[C@H](COP(=O)([O-])OCC[N+](C)(C)C)OC` the Potency was “inactive”. In the case of `NCC(O)C1CCCCCCC1` (stereo not given), the Potency is reported as “inactive”. With `O=C(O)c1cc2cc(F)ccc2[nH]1` the Potency was “inactive”. In the case of `CCC1(O)CC2CN(CCc3c([nH]c4ccccc34)[C@@](C(=O)OC)(c3cc4c(cc3OC)N(C=O)C3[C@]45CCN4CC=C[C@@](CC)([C@@H](OC(C)=O)[C@]3(O)C(=O)OC)[C@H]45)C2)C1` (stereo not given in full), the Potency is reported as “inactive”. With `NC(=O)CC[C@H](N)C(=O)O` the Potency was “inactive”. `CCCCCC[C@@H]([C@@H](C)O)n1cnc2c(N)ncnc21` was tested, and the Potency was “inactive”. For `O=C(O)C1CN(CCCP(=O)(O)O)CCN1` (stereo not given), the Potency was “inactive”. For `N[C@H]1CONC1=O`, the Potency was “inactive”. In the case of `NC(Cc1cccc(-c2ccccc2CP(=O)(O)O)c1)C(=O)O` (stereo not given), the Potency is reported as “inactive”. For `O=C(O)/C=C/c1ccc(O)c(O)c1`, the Potency was “inactive”. With `CC1=C(C(=O)O)N2C(=O)[C@@H](NC(=O)C(N)C3=CCC=CC3)[C@H]2SC1` (stereo not given in full) the Potency was “inactive”. In the case of `C[C@@]1(C2CCCC2)Cc2cc(OCC(=O)O)c(Cl)c(Cl)c2C1=O`, the Potency is reported as “inactive”. With `N[C@@H](Cc1ccc(O)c(I)c1)C(=O)O` the Potency was “inactive”. With `CCOC(=O)C12CC1/C(=N/O)c1ccccc1O2` (stereo not given) the Potency was “inactive”. `NCC(O)c1ccc(O)c(O)c1` (stereo not given) was tested, and the Potency was “inactive”. With `O=C(O)Cc1ccc(O)c(O)c1` the Potency was “inactive”. With `CN(C)CCCc1cc(C(=O)Nc2ccc(-c3ccncc3)cc2)ccc1O` the Potency was “inactive”. For `O=[N+]([O-])c1cccc2c(Br)[nH]nc12`, the Potency was “inactive”. With `O=c1onc2cnc3ccccc3n12` the Potency was “inactive”. For `O=C(O)C1=CCNCC1`, the Potency was “inactive”.
